# HP1b binding inh = HP1-beta chromodomain-methylated histone interaction inhibition; Potency, µM (top dose mostly 114 µM), without a hit: at the top dose activity change, negative = inhibition, usual class: inhibitors; AlphaScreen HP1-beta / biotin-H3K9me3 peptide binding; actives 0.56% (n = 390,000); also: nearly all actives have a fitted effect of over 70% in size
# Target sequence (P83916 whole entry, looked up): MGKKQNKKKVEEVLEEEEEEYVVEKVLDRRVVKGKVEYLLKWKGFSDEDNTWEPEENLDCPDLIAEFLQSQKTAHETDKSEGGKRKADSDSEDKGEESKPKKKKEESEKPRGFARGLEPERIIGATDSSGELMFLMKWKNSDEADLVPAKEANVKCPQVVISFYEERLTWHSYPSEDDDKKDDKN
#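 AlphaScreen: HP1-beta (50 nM) preformed 30 min with biotin-H3(1-18)K9me3 peptide (50 nM) in PBS pH 7.4, 0.01% Tween-20. Compound added for 30 min at RT, then streptavidin donor/nickel chelate acceptor beads (10 ug/mL) for 30 min.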
# JMJD2A Tudor inh = inhibitors of human JMJD2A Tudor domain | actives 4.4% (n = 390,000) | O75164 | AID 504339 | Potency, µM (doses to about 114 µM), for inactives: at the top dose activity change, negative = inhibition, actives largely listed as inhibitors | AlphaScreen JMJD2A-Tudor / H3K4me3 peptide binding; also: % is scaled to controls: 0 for no effect and ±100 for the full control effect; nearly all actives have a fitted effect of over 50% in size
# PLK1 PBD inh = inhibitors of human PLK1 polo-box domain binding; P53350; Plk1 PBD binding of FITC phosphopeptide, fluorescence polarization; Potency, µM, for inactives: max response, negative = inhibition, actives largely listed as inhibitors; actives 2.8% (n = 360,000); AID 720504; also: series mostly up to about 57 µM; % is scaled to controls: 0 for no effect and ±100 for the full control effect; nearly all actives have a fitted effect of over 65% in size
# BAZ2B block = inhibitors of human BAZ2B bromodomain | Q9UIF8 | AlphaScreen BAZ2B-H3K14Ac peptide displacement | Potency, µM (top dose mostly 114 µM), without a hit: top-dose activity change, negative = inhibition, most hits filed as inhibitors | actives 4.4% (n = 360,000) | AID 504333; also: % is scaled to controls: 0 for no effect and ±100 for the full control effect; nearly all actives have a fitted effect of over 60% in size
#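 In this displacement format the biotinylated H3(5-23) peptide acetylated at Lys14 serves as ligand at 50 nM, with BAZ2B at 50 nM in PBS pH 7.4 containing 0.01% Tween-20. Donor and acceptor beads are 10 ug/mL final.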
# G9a block = G9a (human) methyltransferase inhibition | Q96KQ7 | G9a H3K9 monomethylation, AlphaScreen, 2 h | actives 8.8% (n = 350,000) | Potency, µM (titrated, usually from 102 µM), inactives show at the highest dose activity, negative = inhibition, usual class: inhibitors | AID 504332; also: % is scaled to controls: 0 for no effect and ±100 for the full control effect; nearly all actives have a fitted effect of over 75% in size
# Target sequence (Q96KQ7 913-1193 limits assumed): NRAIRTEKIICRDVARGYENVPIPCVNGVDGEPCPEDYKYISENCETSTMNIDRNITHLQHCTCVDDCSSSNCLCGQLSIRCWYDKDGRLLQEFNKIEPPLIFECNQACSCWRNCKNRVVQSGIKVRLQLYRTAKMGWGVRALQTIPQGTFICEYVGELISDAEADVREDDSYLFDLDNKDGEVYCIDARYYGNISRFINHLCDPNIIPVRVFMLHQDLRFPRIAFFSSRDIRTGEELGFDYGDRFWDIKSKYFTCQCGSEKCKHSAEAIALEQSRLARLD
#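 Using a bead-based AlphaScreen, monomethylated H3K9 product from 2 h room-temperature reactions (G9a 20 nM, peptide 500 nM, SAM 20 uM) was detected with 0.5 ug/mL rabbit anti-H3K9me1 antibody.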
# VDR inh = blocks the human vitamin D receptor. P11473. VDR-SRC2-3 peptide fluorescence polarization, 2 h. Potency, µM, for the others: max response, negative = inhibition, actives largely listed as inhibitors. actives 0.93% (n = 400,000). AID 504847; also: % is scaled to controls: 0 for no effect and ±100 for the full control effect
#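 Compounds are added to VDR with labelled SRC2-3 coactivator peptide and held 2 h at room temperature. Inhibition of the VDR–peptide interaction is then read as a change in fluorescence polarization.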
# An asterisk follows results filed as active; u = inconclusive; x = no result given; [ ] = dose if it differs, or a comment. Only some compounds are listed: those with a hit (about 11% of all), similar ones and a draw of the others. Calls follow the shape of the dose curve; as a rule, active = well fitted curve in the direction sought with a large enough effect; inconclusive = small, poorly fitted or top-dose-only effect, or another doubt; inactive = no such curve, though single readings can be large; an effect the other way counts as inactive or inconclusive. Potency is read from the fitted curve at half-maximal effect.
SMILES,HP1b binding inh,JMJD2A Tudor inh,PLK1 PBD inh,BAZ2B block,G9a block,VDR inh
O=C1C=CC(=O)N1c1ccc(Sc2ccc([N+](=O)[O-])cc2)cc1,x,x,x,u,8.9µM*,x
O=C(CSc1nnc2ccc3ccccc3n12)Nc1ccccc1Cl,56%,0%,x,-25%,3%[59 µM],6%
O=C(O)c1ccc(C2(c3ccc(C(=O)O)cc3)OC(=O)c3ccccc32)cc1,63%,-9%,1%,12%[0.457 µM],x,-1%
O=C(NNc1nc2cc3c(cc2s1)OCCO3)c1ccccc1,22%,-32%,1%,-32%,40µM*,-9%
C#CCN(CC=C)C(=O)c1ccc2nc(C3CCCCC3)oc2c1,26%,-10%,-4%,0%,3%,-10%
COc1ccccc1C(=O)NC(=O)COC(=O)CNC(=O)c1ccccc1,28%,-6%,1%,-4%,1%,-11%
CC(=O)c1ccc(S(=O)(=O)Nc2ccc(C(=O)NCC(c3ccco3)N3CCCC3)cc2)cc1 (stereo not drawn),x,x,-6%,x,x,x
COc1ccc(/C=C/C(=O)c2cc(F)ccc2OC(=O)c2ccccc2OC)cc1OC,14%,-30%[57.1 µM],-15%,-25%,10%[59 µM],u
O=C(NCc1n[nH]c(=S)n1-c1ccc([N+](=O)[O-])cc1)c1ccc(S(=O)(=O)N2CCOCC2)cc1,22%,56µM*,-10%,-7%,7.1µM*,8%
O=C(CCc1ccccc1)NNC(=O)Nc1ccccc1,20%,4%,-1%,-6%,1%,21%
NC(=S)NNc1cccc(Cl)c1,29%,u,u,-2%,8.9µM*,u
COc1cc(C(=S)N2CCOCC2)cc(OC)c1OC,-31%,1%,27µM*,-1%,40µM*,u
Cc1ccc(/C=N\NC(=O)Cn2c(C)nc3ccccc32)o1,-1%,-9%[57.1 µM],-21%,1%,-3%[59 µM],12%
O=[N+]([O-])c1ccc(Nc2c3ccccc3nc3ccccc23)cc1,-20%,u,-10%,u,13µM*,-5%
O=C(NCc1n[nH]c(=S)n1Cc1ccccc1)c1ccccc1,8%,u,u,-12%,35%,10%
COc1ccc(CNC(=O)CN2C(=O)COc3ccc(S(=O)(=O)N4CCC(C)CC4)cc32)cc1,10%,-23%,30µM*,-11%,17%[59 µM],-8%
CCCN(CC(=O)Nc1ccccc1C)C(=O)COc1ccc2c(c1)CCC2,21%,-20%,-4%,-7%,22%[12.7 µM],3%
COc1ccc(N2C(=O)CSC23C(=O)N(CC(=O)NCCc2ccccc2)c2ccccc23)cc1 (stereo not drawn),26%,-9%,x,6%[57.1 µM],-3%[59 µM],2%
Cc1ccc(N(C)C(=O)CN2C(=O)CCc3cc(S(=O)(=O)N4CCOCC4)ccc32)cc1,21%,-14%,x,u,u,-6%
Cc1cc(Cl)ccc1-n1c(CCC(=O)O)ccc1-c1cccs1,-14%,u,x,45µM*,u,u
Cc1ccc(C(=O)CC2(O)C(=O)N(Cc3ccccc3)c3ccccc32)o1 (stereo not drawn),5%,-23%,-3%,-8%,-6%[59 µM],1%
Cc1nn(-c2cc(N3CCCCCC3)ccc2[N+](=O)[O-])c(=O)c2ccccc12,-14%,u,1%,-32%[57.1 µM],-8%,-5%
O=C(NCc1ccncc1)c1cc2ccccc2nc1Cl,16%,-12%,-7%,-17%,45µM*,8%
O=c1[nH]c(NC2CCCCC2)nnc1Cc1ccccc1,24%,50µM*,-12%,-9%,u,-17%
CCCCN(C(=O)COC(=O)CSc1cc(C)c2ccccc2n1)c1c(N)n(CCC)c(=O)[nH]c1=O,43%,1%,4%,-3%,55%,8%
CSc1nnc(-c2sc3cc(C(F)(F)F)cnc3c2-c2cccnc2)n1C,20%,-8%,-3%,5%,50µM*,1%
